Where “and” joins values, the source holds several entries; their conditions need not be identical. Equal values may be shown once. The campaign covered roughly 5,500 compounds. About 2,000 (36%) were called active. Inconclusive results (about 18%) are left out. Cut-off read from the data, not from the text of the source: active = normalized growth mostly below about 0.91 (no sharp cut-off); inconclusive = no clear call, values can overlap the other calls; inactive = mostly above about 0.92. Some of the results follow.
Experiment: chemical genetic growth profiling, strain panel (AID 1159580);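 note: tested at 20 µM; growth read once vehicle control cultures reached saturation at 30 °C; 1 = growth at the plate median or of vehicle wells; lower values mean less growth of the strain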
Settings: growth OD

Measured: normalized growth

O=C(O)c1cc(=O)c2c(Cl)cc(Cl)cc2[nH]1
inactive: S. cerevisiae deletion strains, locus YJL187C, strain SWE1, stronger effect = lower value 1.02 | S. cerevisiae deletion strains, locus YJR043C, strain POL32, stronger effect = lower value 1 | S. cerevisiae deletion strains, locus YJR075W, strain HOC1, stronger effect = lower value 0.985 | S. cerevisiae deletion strains, locus YKL009W, strain mrt4, stronger effect = lower value 1 | S. cerevisiae deletion strains, locus YKL068W, stronger effect = lower value 1 | S. cerevisiae deletion strains, locus YKL085W, strain MDH1 (second series), stronger effect = lower value 1.01 | S. cerevisiae deletion strains, locus YKL085W, strain MDH1, stronger effect = lower value 1.01 | S. cerevisiae deletion strains, locus YKL160W, strain elf1, stronger effect = lower value 1.01 | S. cerevisiae deletion strains, locus YKL190W, strain CNB1, stronger effect = lower value 1 | S. cerevisiae deletion strains, locus YKR001C, strain vps1, stronger effect = lower value 1.05 | S. cerevisiae deletion strains, locus YKR026C, strain gcn3, stronger effect = lower value 1.02 | S. cerevisiae deletion strains, locus YKR091W, strain srl3, stronger effect = lower value 1.01 | S. cerevisiae deletion strains, locus YLL001W, strain dnm1, stronger effect = lower value 1.03 | S. cerevisiae deletion strains, locus YLL026W, stronger effect = lower value 1.01 | S. cerevisiae deletion strains, locus YLL041C, strain sdh2, stronger effect = lower value 1.01 | S. cerevisiae deletion strains, locus YLR027C, strain aat2, stronger effect = lower value 1.01 | S. cerevisiae deletion strains, locus YLR039C, strain RIC1, stronger effect = lower value 1.04 | S. cerevisiae deletion strains, locus YLR058C, strain SHM2, stronger effect = lower value 1.01 | S. cerevisiae deletion strains, locus YLR102C, strain apc9, stronger effect = lower value 1.01 | S. cerevisiae deletion strains, locus YLR221C, strain rsa3, stronger effect = lower value 1.02 | S. cerevisiae deletion strains, locus YLR258W, strain gsy2, stronger effect = lower value 1.02 | S. cerevisiae deletion strains, locus YLR262C, strain YPT6 (second series), stronger effect = lower value 1.01 | S. cerevisiae deletion strains, locus YLR262C, strain YPT6, stronger effect = lower value 1.03 | S. cerevisiae deletion strains, locus YLR268W, strain sec22, stronger effect = lower value 1.03 | S. cerevisiae deletion strains, locus YLR320W, strain mms22, stronger effect = lower value 1.03 | S. cerevisiae deletion strains, locus YLR330W, strain CHS5, stronger effect = lower value 1.01 | S. cerevisiae deletion strains, locus YLR342W, strain FKS1 (second series), stronger effect = lower value 1.02 | S. cerevisiae deletion strains, locus YLR342W, strain FKS1, stronger effect = lower value 1.02 | S. cerevisiae deletion strains, locus YLR357W, strain rsc2, stronger effect = lower value 1 | S. cerevisiae deletion strains, locus YLR370C, strain arc18, stronger effect = lower value 1.02 | S. cerevisiae deletion strains, locus YLR371W, strain rom2, stronger effect = lower value 1 | S. cerevisiae deletion strains, locus YLR384C, strain iki3, stronger effect = lower value 1.01 | S. cerevisiae deletion strains, locus YLR418C, strain cdc73, stronger effect = lower value 1.05 | S. cerevisiae deletion strains, locus YML016C, strain PPZ1, stronger effect = lower value 1.01 | S. cerevisiae deletion strains, locus YML032C, strain rad52, stronger effect = lower value 1.01 | S. cerevisiae deletion strains, locus YML120C, strain ndi1, stronger effect = lower value 1.02 | S. cerevisiae deletion strains, locus YML124C, strain tub3, stronger effect = lower value 1.01 | S. cerevisiae deletion strains, locus YMR058W, strain fet3, stronger effect = lower value 1.01 | S. cerevisiae deletion strains, locus YMR078C, strain ctf18, stronger effect = lower value 1.03 | S. cerevisiae deletion strains, locus YMR125W, strain sto1, stronger effect = lower value 1 | S. cerevisiae deletion strains, locus YMR129W, stronger effect = lower value 1.01 | S. cerevisiae deletion strains, locus YMR205C, strain PFK2, stronger effect = lower value 1.01 | S. cerevisiae deletion strains, locus YMR223W, strain ubp8, stronger effect = lower value 1.03 | S. cerevisiae deletion strains, locus YMR231W, strain pep5, stronger effect = lower value 1.01 | S. cerevisiae deletion strains, locus YMR263W, strain SAP30, stronger effect = lower value 1 | S. cerevisiae deletion strains, locus YMR307W, strain GAS1, stronger effect = lower value 1.04 | S. cerevisiae deletion strains, locus YNL067W, strain RPL9B, stronger effect = lower value 0.997 | S. cerevisiae deletion strains, locus YNL071W, strain lat1, stronger effect = lower value 1.02 | S. cerevisiae deletion strains, locus YNL153C, strain GIM3, stronger effect = lower value 1 | S. cerevisiae deletion strains, locus YNL175C, strain NOP13, stronger effect = lower value 0.996 | S. cerevisiae deletion strains, locus YNL197C, strain WHI3, stronger effect = lower value 1.01 | S. cerevisiae deletion strains, locus YNL209W, strain ssb2, stronger effect = lower value 1 | S. cerevisiae deletion strains, locus YNL224C, strain SQS1, stronger effect = lower value 0.995 | S. cerevisiae deletion strains, locus YNL233W, strain BNI4, stronger effect = lower value 1 | S. cerevisiae deletion strains, locus YNL248C, strain rpa49, stronger effect = lower value 1.01 | S. cerevisiae deletion strains, locus YNL250W, strain rad50, stronger effect = lower value 1.03 | S. cerevisiae deletion strains, locus YNL271C, strain bni1, stronger effect = lower value 1.02 | S. cerevisiae deletion strains, locus YNL298W, strain CLA4, stronger effect = lower value 1.01 | S. cerevisiae deletion strains, locus YNL307C, strain MCK1, stronger effect = lower value 1.02 | S. cerevisiae deletion strains, locus YNL322C, strain KRE1 (second series), stronger effect = lower value 1.02 | S. cerevisiae deletion strains, locus YNL322C, strain KRE1, stronger effect = lower value 0.993 and 1 | S. cerevisiae deletion strains, locus YNR049C, strain mso1, stronger effect = lower value 1.01 | S. cerevisiae deletion strains, locus YNR052C, strain pop2, stronger effect = lower value 1.02 | S. cerevisiae deletion strains, locus YOL006C, strain TOP1, stronger effect = lower value 0.999 | S. cerevisiae deletion strains, locus YOL012C, strain htz1 1.91 | S. cerevisiae deletion strains, locus YOL147C, strain pex11, stronger effect = lower value 1.02 | S. cerevisiae deletion strains, locus YOR001W, strain rrp6, stronger effect = lower value 1.01 | S. cerevisiae deletion strains, locus YOR061W, strain CKA2, stronger effect = lower value 1.02 | S. cerevisiae deletion strains, locus YOR069W, strain VPS5, stronger effect = lower value 1.01 | S. cerevisiae deletion strains, locus YOR070C, strain gyp1, stronger effect = lower value 1.01 | S. cerevisiae deletion strains, locus YOR080W, strain dia2, stronger effect = lower value 1.02 | S. cerevisiae deletion strains, locus YOR083W, strain WHI5 (second series), stronger effect = lower value 0.994 | S. cerevisiae deletion strains, locus YOR083W, strain WHI5, stronger effect = lower value 1.02 | S. cerevisiae deletion strains, locus YOR106W, strain vam3, stronger effect = lower value 1.01 | S. cerevisiae deletion strains, locus YOR136W, strain idh2, stronger effect = lower value 1.02 | S. cerevisiae deletion strains, locus YOR144C, strain elg1, stronger effect = lower value 1.01 | S. cerevisiae deletion strains, locus YOR184W, strain ser1, stronger effect = lower value 1.02 | S. cerevisiae deletion strains, locus YOR265W, strain rbl2, stronger effect = lower value 1.01 | S. cerevisiae deletion strains, locus YOR270C, strain vph1, stronger effect = lower value 1.03 | S. cerevisiae deletion strains, locus YOR290C, strain snf2, stronger effect = lower value 0.991 | S. cerevisiae deletion strains, locus YOR316C, strain cot1, stronger effect = lower value 1.01 | S. cerevisiae deletion strains, locus YPL051W, strain arl3, stronger effect = lower value 1.01 | S. cerevisiae deletion strains, locus YPL055C, strain LGE1, stronger effect = lower value 0.992 | S. cerevisiae deletion strains, locus YPL078C, strain atp4, stronger effect = lower value 1.01 | S. cerevisiae deletion strains, locus YPL106C, strain sse1, stronger effect = lower value 0.999 | S. cerevisiae deletion strains, locus YPL240C, strain hsp82, stronger effect = lower value 1.02 | S. cerevisiae deletion strains, locus YPL241C, strain CIN2, stronger effect = lower value 1 | S. cerevisiae deletion strains, locus YPR119W, strain clb2, stronger effect = lower value 1.01 | S. cerevisiae deletion strains, locus YPR141C, strain kar3, stronger effect = lower value 1.01 | S. cerevisiae deletion strains, locus YPR163C, strain tif3, stronger effect = lower value 1.02 | S. cerevisiae deletion strains, locus YPR167C, strain met16, stronger effect = lower value 1.02 | S. cerevisiae deletion strains, strain wtn01, stronger effect = lower value 1.02 | S. cerevisiae strains, strain wild type, stronger effect = lower value 1

Source: PubChem BioAssay AID1159580 (chemical genetic matrix, 2015)
